# Measurements reported in the supplement of paper PMC6555819.
# Legend:
# Assay in all cases: PBM binding z-score (relative to random genomic background probes); higher = stronger binding; sequences stand for … in GC…GCGATTGACAGCGTAGAATGAAGG
# [1] = test system: FXR:RXRa (NR concentration 270 nM, RXRa partner concentration 90 nM)
# Summary of the method: (§1)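 Probes were double-stranded and carried 34-nt variable regions with direct-repeat seeds, single-nucleotide variants, half-site ablations and random human genomic background sequences, printed on custom Agilent 4×180K protein-binding microarrays. Arrays were incubated 1 h with ligand-free nuclear receptor dimers in PBS pH 7.4, 2% milk, 0.02% Triton X-100, 1 mM DTT, 0.2 mg/mL BSA and 0.4 mg/ml salmon testes DNA. Antibodies against each partner (one per run) detected binding, and scanned fluorescence was regression-normalized. Binding z-scores use the random background probes as reference.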
# [2] = test system: LXRa:RXRa (NR concentration 270 nM, RXRa partner concentration 90 nM)
# Summary of the method: as §1
# [3] = test system: LXRa homodimer (NR concentration 270 nM)
# Summary of the method: as §1
# [4] = test system: LXRb:RXRa (NR concentration 270 nM, RXRa partner concentration 90 nM)
# Summary of the method: as §1
# [5] = test system: LXRb homodimer (NR concentration 270 nM)
# Summary of the method: as §1
# [6] = test system: PPARa:RXRa (NR concentration 270 nM, RXRa partner concentration 90 nM)
# Summary of the method: as §1
# [7] = test system: PPARg:RXRa (NR concentration 180 nM, RXRa partner concentration 90 nM)
# Summary of the method: as §1
# [8] = test system: PPARg:RXRa 270nM:90nM, anti-RXR (NR concentration 270 nM, RXRa partner concentration 90 nM)
# Summary of the method: as §1
# [9] = test system: PPARg:RXRa 30nM:10nM, anti-RXR (NR concentration 30 nM, RXRa partner concentration 10 nM)
# Summary of the method: as §1
# [10] = test system: PPARg:RXRa 90nM:30nM, anti-RXR (NR concentration 90 nM, RXRa partner concentration 30 nM)
# Summary of the method: as §1
Sequence,PBM binding z-score [1],PBM binding z-score [2],PBM binding z-score [3],PBM binding z-score [4],PBM binding z-score [5],PBM binding z-score [6],PBM binding z-score [7],PBM binding z-score [8],PBM binding z-score [9],PBM binding z-score [10]
CCTAGCAGGCCAGGGTCGCTCAAGCATTTCGCTT,1.21,1.49,-0.612,1.26,-1.47,2.58,-0.528,0.271,-1.11,-0.71
AGAATGAGGGTATTAAGATCAGGGAATTGCGGTC,0.048,0.136,-0.107,-0.105,0.211,0.659,0.403,0.28,0.322,0.102
CCGACTGGGGCGTAAGGTTACCATAAGCCAGCCC,0.247,1.35,-0.338,0.704,-1.25,1.35,1.19,2.42,0.143,1.7
CCTTACGGGTCACTGACAGGTTATATCATTTGGA,5.35,4.27,0.675,3.82,-0.0554,5.14,4.29,4.13,1.54,2.98
TCGAGTAGGTCAGTCGGGGCATTCAGCCAACATA,1.39,1.09,-0.271,1.55,-0.625,2.56,2.27,2.87,1.39,2.2
TTATATAGGTAAATGCTAGGTGAAAGTCCGATCT,0.733,0.69,0.375,0.64,0.108,2.18,2.61,2.59,1.97,2.34
CCTACTGGGCCAAGGTAATTGATCAGTCAAAGCA,-0.458,-0.478,-0.526,-0.461,-0.835,0.508,0.767,1.22,0.0282,0.531
TGGCCTAGGTCAGATCGGGCCAGTATACGCTATA,2.31,0.419,-0.777,0.152,-1.29,1.39,0.44,0.442,-0.693,-0.369
CAAACTAGGTCACAAAGGTCAAAGTCCGTGCGTA,7.43,6.7,7.48,6.59,3,6.49,10.3,8.31,7.58,8.55
CGAACTAGGTCAATGACAGGACAGTGAATAGTAA,2.8,2.36,0.289,1.59,0.0362,4.34,7.1,6.02,3.52,5.51
CGTCGAAGGTCATAGGAGGTCAGTGAAGACAGAT,7.63,7.68,5.14,6.27,0.859,5.98,5.54,6.05,3.04,4.92
ATATGTAGGTTAGCTGGGATCATTCAGACTAGGC,0.641,0.823,0.0491,0.629,0.181,2.71,3.18,2.72,0.999,1.85
CATACAGGGTCAGCTATGCCAGAGTAGGGACGGC,4.14,2.68,-0.0915,1.98,0.359,4.21,3.53,2.58,0.968,1.77
CCCGCTAGGTCAATGGTCAGCTAAAGCAGCTCGC,3.1,2.28,-0.0501,1.61,0.293,3.18,5.11,5.22,3.41,5.01
CGAACTAGGTCATCCAGTACAGTGAATACATTGA,4.18,2.86,0.599,2.59,0.209,4.82,7.93,6.36,4.02,5.81
CCGACTAGGTTATGGGGCATTCAGGCAACGGTGA,0.258,0.306,0.00117,0.464,-0.646,1.81,3.22,4.17,1.77,3.95
TCATCTAGGTAAATGCTAGGTGAAAGTCCGATCT,0.554,0.411,0.0508,0.263,-0.0728,1.17,0.51,2.29,3.44,2.92
CGTCCATGGTCAGCAGGTCAGTGAAAGCGACGTG,0.175,-0.104,-0.348,-0.0301,-0.987,0.781,-0.0482,-0.0239,-0.823,-0.464
CAAACTAGGTCAAGGGCAAAGTCGGTTTGTGCCA,3.97,3.12,0.592,2.17,0.2,5.38,9.21,8.06,6.95,8.38
TCTTGTAGATCGAAGGTTAAGAAAGCCGAAGCCT,0.669,0.667,-0.334,0.511,-0.593,2.25,3.11,5.23,4.1,5.26
CAAACTAGGTCACAGAGGTCTAAGTCCGTGCGTA,4.42,3.56,0.555,2.13,0.273,5.17,8.49,6.93,5.19,6.98
CTCGAAAGGTCGGTTGAGGTGAGTATACGGATAA,2.05,1.7,-0.0944,1.35,-0.0787,2.63,0.61,1.18,-0.156,0.663
CCGACTGGGGCAAAGGTTACAATACTCAGTACGA,1.77,1.65,0.0321,2.42,-0.618,5.62,12.1,9.57,11.1,11.3
GGCACGAGGGCAAGTTGATAGCAGAGTTTGATGG,0.802,0.399,-0.191,0.444,-0.697,1.23,0.838,0.927,-0.291,0.52

Sequence,PBM binding z-score [1],PBM binding z-score [2],PBM binding z-score [3],PBM binding z-score [4],PBM binding z-score [5],PBM binding z-score [6],PBM binding z-score [7],PBM binding z-score [8],PBM binding z-score [9],PBM binding z-score [10]
AACTCTAGGTAACAAGTTCAGTGAAAGAGAGGAC,0.335,0.477,0.364,0.379,-0.166,1.58,1.32,1.72,0.492,1.31
TAGCCTAGGTCATGCGGGCGAGTATAGTGTCGGC,3.79,2.5,0.369,1.21,-0.906,3.32,2.45,2.08,-0.413,1.37
ATATGTAGTTTAGCTGGGGTCATTCAGACTAGGC,4.14,4.3,2.38,4.58,1.66,4.45,1.66,2.42,0.899,1.87
ATCGAAAGGTCGACGTGGTGAGTATACACCGTTT,4.21,3.3,0.0877,2.49,0.332,4.08,2.08,2.66,1.01,1.77
GCTGCTCGGTCAGGTTGGTCAGCTAACGGGTACG,-0.343,-0.331,-0.448,-0.697,-0.583,-0.536,-0.75,-0.709,-0.71,-1.1
ATATATAGGTTAGCTGGGGTCATTCAGACTAGGC,4.53,6.18,3.51,5.39,2.03,5.2,5.62,5.43,2.62,4.79
CCTAATGGGCCATCAGGTCATTGATATCAACGTT,1.58,1.34,1.1,1.48,0.197,2.33,1.5,2.54,0.609,1.98
TGAATAAGGTTATAAGATCAGGGAACGTTGCAAA,1.45,1.38,0.228,1.24,-0.00633,2.31,0.925,1.57,1.06,1.53
CGTCCAAGGTCAGCAGGTCAGTGATAGCGACGTG,5.6,3.86,0.399,2.59,-0.265,4.52,4.13,4.45,1.15,3.05
ACAGACAGGTGAGTGAAGGGAACTCAGCTGGACG,0.599,0.176,-0.538,-0.538,-0.387,-0.171,0.513,-0.458,-0.652,-0.465
CCTCCTGGGCCAAGGTCATTGATCAGTCAAAGCA,2.96,2.89,1.06,2.86,-0.68,3.57,1.39,2.83,0.457,1.75
ATCGCAAGGTCGAGGTGAGTATAGAGAAAGGGAA,1.56,0.947,-0.582,0.995,-0.275,2.5,1.05,0.957,0.1,0.379
CCTTACGGGTTAAGGTTATAGCACGGGTGGTACG,1.55,1.38,-0.0602,1.09,-0.11,2.09,1.12,1.61,0.309,1.09
ATATGAAGGTTAAGGGTCATTCAGGTTGGTTCGC,5.91,5.46,3.32,4.85,1.14,5.8,8.33,7.73,5.9,8
GCATATAGGTAATACAAGGTGAATGTCCGATTGT,1.08,1.54,0.343,0.292,-0.289,1.08,1.37,1.14,0.382,0.743
CCTAGTTGGTCAGGAGGTGACACACCGGATATGA,0.076,0.0334,0.0506,0.214,-0.0582,1.17,1.04,1.33,0.0174,0.666
CGTCCCAGGTCAGCAGGTCAGTGAAAGCGACGTG,3.56,2.34,0.419,1.95,-0.0332,3.49,2.6,2.88,0.0912,1.51
CAAACTAGGTCAAGGTCAAAATCGGTTTGTGCCA,6.5,5.02,3.14,4.66,1.58,6.16,9.66,7.73,6.38,7.81
TCTTGTAGATCAATAGATGTTAAGAAAGTGCGCT,0.0811,0.309,0.0852,0.0203,-0.00365,-0.0219,0.251,1.64,3.17,2.42
ACTAGTTGGTCAGCTAAGGTCACACACAATTCGG,3.65,3.51,2.56,3.35,0.836,3.93,1.94,2.76,0.836,1.64
CCTGCTAGGTCAATGGTCAGCTATAGCAGCTCGC,2.7,2.23,0.0531,1.44,0.0202,3.06,4.45,4.91,2.6,4.71
GCTAGTTGGTCAATAAAAGGTCACACACCGGTCG,3.63,5.13,6.33,4.53,0.973,4.39,2.18,3.93,1.16,2.9
AGTCAAAGTTCACTGGGTAACGTAAGATTCAGCT,5.3,5.02,3.18,2.98,0.65,4.78,7.5,6.72,3.78,6.4
TCGAGTAGGTTACCAATGGGGCTTTCAGCTTTCT,-0.0439,0.131,-1.06,0.62,-0.632,0.836,-0.121,0.803,1.11,0.796
